Experimental data: the supplement of paper PMC10681739

These sequences were tested against T1, ETS1 (UniProt P14921) (assay: ETS1 binding intensity (PBM fluorescence) in presence of RUNX1, normalised to ETS1-only experiment (arbitrary fluorescence units); higher = stronger binding). Settings: ETS1 concentration 1 nM; RUNX1 concentration 25 nM.
T1 sequence: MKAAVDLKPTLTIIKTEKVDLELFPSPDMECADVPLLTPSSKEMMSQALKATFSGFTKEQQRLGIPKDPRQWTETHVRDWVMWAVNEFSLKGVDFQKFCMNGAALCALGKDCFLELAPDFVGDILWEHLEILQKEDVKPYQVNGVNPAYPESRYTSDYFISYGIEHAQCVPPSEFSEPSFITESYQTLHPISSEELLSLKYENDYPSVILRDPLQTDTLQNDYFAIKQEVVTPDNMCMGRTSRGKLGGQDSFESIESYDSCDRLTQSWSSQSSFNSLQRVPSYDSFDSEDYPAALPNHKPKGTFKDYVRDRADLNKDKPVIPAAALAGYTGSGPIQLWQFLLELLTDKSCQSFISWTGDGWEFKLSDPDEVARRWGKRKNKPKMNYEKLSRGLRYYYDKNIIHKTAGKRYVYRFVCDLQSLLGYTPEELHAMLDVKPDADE

Which ETS1 binding intensity does the source give for AGCGGCCTGGGAGGAGGATGTGGTTACGTGGAGACC here?
Its ETS1 binding intensity is 15200.

Which ETS1 binding intensity does the source give for GGGGAACGGAAGCTGCTGTCGTTACTGGCGGTTGTA here?
Its ETS1 binding intensity is 1320.

For GACTCTTCCGGCCCAGAGCTTTCGGAGTGCGGTTGC, which ETS1 binding intensity is on record?
Its ETS1 binding intensity is 704.

How did the ETS1 binding intensity turn out when GGACCGGAAGTAGGTTTCTACCCGACCGCATTTTAC was run?
Its ETS1 binding intensity is 43900.

TGTCCGCACCCCACTTCCGCCCCGCAGAGGGCAACG was tested. Which ETS1 binding intensity did it give?
The ETS1 binding intensity was 3480.

With CCATTTCCGCGCACGTCTGCAGATGCGGTAGTCGAT as the sequence, how does the ETS1 binding intensity read?
The ETS1 binding intensity was 463.

With TTGTCGGGTATGGGATGTGGGCAGAGAGTATGATGG as the sequence, how does the ETS1 binding intensity read?
The ETS1 binding intensity was 835.

Which ETS1 binding intensity does the source give for AGATCAACTTCCACATCCGGTGGTAACAGGGCCCTA here?
Its ETS1 binding intensity is 5560.

For AAAGAGGAAATCACATACCCGAAAACCACATGCACA, which ETS1 binding intensity is on record?
Its ETS1 binding intensity is 1050.

Which ETS1 binding intensity does the source give for CCCGGAAACTCAACTGCCCACTGCTGCGGCCGCCAT here?
Its ETS1 binding intensity is 708.

AGAAAAGGAAATGGTGGGCTGCACACCACAGCTCAC was tested. Which ETS1 binding intensity did it give?
Its ETS1 binding intensity is 461.

For ACTCCCTAGAGCAGGAAGCCTGTGGTTTGTAATTGG, which ETS1 binding intensity is on record?
Its ETS1 binding intensity is 7950.

With AGACGGTAGGCCAGGAAACCGCAGGCCCCTGCCGGG as the sequence, how does the ETS1 binding intensity read?
Its ETS1 binding intensity is 3730.

How did the ETS1 binding intensity turn out when TCCCACATCCTGTGCTCGTGCAGTGGTTAGGCTCAA was run?
The ETS1 binding intensity was 608.

Which ETS1 binding intensity does the source give for CCGTACTTCCGCTTTACTCAGATTTTGGACCGCGGG here?
Its ETS1 binding intensity is 1780.

How did the ETS1 binding intensity turn out when AATGCCGGATATTGGTTCTGGTAAGCCACAAAAAAG was run?
The ETS1 binding intensity was 4090.

For GCACGCCATCGAGGAAGTGGGTTTACTGTGTATTTC, which ETS1 binding intensity is on record?
The ETS1 binding intensity was 1110.

For TGCATGTGCAGCAGAGGAAACCACAAGTTATTCCCT, which ETS1 binding intensity is on record?
Its ETS1 binding intensity is 1560.

For GGGATCTACTTCCTCTCTCGGCCGCGGCCGCAGCAC, which ETS1 binding intensity is on record?
The ETS1 binding intensity was 1150.

For AAGGCGGAGGAAGGGAAAATTGTGGTTGGGCAGAGG, which ETS1 binding intensity is on record?
The ETS1 binding intensity was 742.

For CCCCTCTCTCCCACTTCCTGTGGTCTCAGTCTTTGT, which ETS1 binding intensity is on record?
Its ETS1 binding intensity is 4840.

ACCCTGAAATTACCCGGATGTGGTCCCCGCGCGCGC was tested. Which ETS1 binding intensity did it give?
The ETS1 binding intensity was 8100.

With GGCCGTTCTTCCGCCTGCAGGGTGGTCAGCGGAGGT as the sequence, how does the ETS1 binding intensity read?
The ETS1 binding intensity was 446.

For CTGACACTTCCGGGAGCCTTGTAGCCACAGGAATCA, which ETS1 binding intensity is on record?
The ETS1 binding intensity was 2590.

Which ETS1 binding intensity does the source give for ACTAGAAGCGGAAGTAGTTGTGGGCGCCTTTGCAAC here?
The ETS1 binding intensity was 7470.

How did the ETS1 binding intensity turn out when TAACTACTTCCTTTTACTATCTACCACAATTTAATT was run?
The ETS1 binding intensity was 510.

CTCACAGAAGAGGCAGGAAGTGGTTTGAGTTATCAT was tested. Which ETS1 binding intensity did it give?
The ETS1 binding intensity was 13700.

How did the ETS1 binding intensity turn out when ATTTTTCCTTCCTTCTCCCGTCCCCGCAGAGTGCAA was run?
The ETS1 binding intensity was 465.

With GGAGCATCCCGGAAGTCGTCACTGCGGCCGCTCCCG as the sequence, how does the ETS1 binding intensity read?
Its ETS1 binding intensity is 8070.

How did the ETS1 binding intensity turn out when GGCGGCACTAGGCTTCCGCCTCACCGCAGTGGGGTT was run?
The ETS1 binding intensity was 845.

How did the ETS1 binding intensity turn out when GAGGCAGGCGGATGTCAGTGTGGTTAGAGCACAGTG was run?
The ETS1 binding intensity was 3310.

Which ETS1 binding intensity does the source give for GACAGTCATGTTTCAGGATGTGGTTTTAGCCAAAGG here?
Its ETS1 binding intensity is 13200.

With CCCGCTGTCACTTCCTGCTTCCCTCCCGCACACGTG as the sequence, how does the ETS1 binding intensity read?
Its ETS1 binding intensity is 2310.

How did the ETS1 binding intensity turn out when GACCTGGGTTTCCTGTCTGTACATCGCGGTTCCTAC was run?
Its ETS1 binding intensity is 1260.

With AGTGTCCGCCGCTTCCTGGTTGCGGGTCAGCGCCCA as the sequence, how does the ETS1 binding intensity read?
The ETS1 binding intensity was 704.

How did the ETS1 binding intensity turn out when GTGGAAAGGAAATGTGTCATCTGTGGTTTGGTTTTA was run?
The ETS1 binding intensity was 2110.

CTTTAAGGAGGCGGAAAAGTTAACCGCGATGGGCAG was tested. Which ETS1 binding intensity did it give?
Its ETS1 binding intensity is 1430.

For TTCAGAAAAAAAGGAAGTGGTAAATTCTTGCTGATT, which ETS1 binding intensity is on record?
The ETS1 binding intensity was 3620.

With AGGCTCATTTCCTGTTTTCATGTGGTTTAGAGAAAA as the sequence, how does the ETS1 binding intensity read?
Its ETS1 binding intensity is 5130.

Which ETS1 binding intensity does the source give for AGTGGCAGTGCAGGAAGTGGTTTGTCTGGTACAATC here?
The ETS1 binding intensity was 6800.
